Shown are actives, neighbours in structure and some others; about 3.1% of the full set was active somewhere.
INS-1E GSIS act – GLuc luminescence reporter in INS-1E cells, primary screen for activators of glucose-dependent secretion of insulin; activation, % at 16.6 µM; actives 0.61% (n = 370,000); AID 743287; INS-1E GLuc reporter insulin secretion, 2-3 h;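 active means lowest replicate activation of at least 40%, so every replicate reaches that level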;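 further: 0% = median of neutral control wells and 100% = median of IBMX positive control wells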
RAD52 inh – RAD52 (human) annealing inhibition. recombinant RAD52 DNA annealing, FRET fluorescence. actives 0.46% (n = 360,000). AID 651710. inhibition, % at 18.7 µM. P43351;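 active means every replicate showing at least 50% inhibition; inconclusive means mean inhibition at least 50% but not in every replicate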
DENV2 CPE – inhibitors of DENV2 cytopathic effect. actives 1.7% (n = 350,000). DENV2-infected cells, cytopathic effect rescue, plate reader. CPE inhibition, % at 9.99 µM; in the data active means CPE inhibition above about 20%, passing the limit was not always enough; inconclusive means no clear call, values can overlap the other calls; tested in BHK-21 cells;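 further: 0% = median of neutral control wells and 100% = median of positive control wells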
AF4-AF9 inh – inhibitors of human MLL-AF4/AF9 interaction; inhibition, % at 10 µM; AlphaScreen, biotin-AF4 peptide binding to FLAG-AF9; actives 0.47% (n = 350,000); P42568; AID 651704;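 active means every replicate reaching a set inhibition limit, whatever the replicate mean, cut at about 25% in these data; inconclusive means mean inhibition reaches that limit but some replicates miss it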;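 further: 0% = plate neutral control median and 100% = total signal loss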
Target sequence (P42568 whole entry, looked up): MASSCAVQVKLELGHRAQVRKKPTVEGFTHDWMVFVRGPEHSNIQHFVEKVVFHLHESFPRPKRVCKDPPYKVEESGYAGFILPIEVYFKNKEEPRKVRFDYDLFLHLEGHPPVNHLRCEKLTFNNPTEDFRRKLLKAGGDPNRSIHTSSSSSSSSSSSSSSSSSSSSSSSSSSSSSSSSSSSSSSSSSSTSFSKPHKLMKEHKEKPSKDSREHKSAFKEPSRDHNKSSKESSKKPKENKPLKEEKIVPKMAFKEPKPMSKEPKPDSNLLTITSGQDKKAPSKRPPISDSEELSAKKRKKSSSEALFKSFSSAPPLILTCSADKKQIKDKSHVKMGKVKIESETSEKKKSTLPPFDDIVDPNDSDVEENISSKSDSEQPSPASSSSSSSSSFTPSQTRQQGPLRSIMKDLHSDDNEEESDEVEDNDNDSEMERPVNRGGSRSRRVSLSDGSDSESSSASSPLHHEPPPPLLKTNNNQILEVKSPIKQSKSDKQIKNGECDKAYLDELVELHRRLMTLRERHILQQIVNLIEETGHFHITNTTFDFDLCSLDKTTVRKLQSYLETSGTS
RAD54 branch – RAD54 (human) branch migration inhibition; AID 602329; Q92698; actives 0.14% (n = 360,000); RAD54 Holliday junction branch migration, FAM/BHQ fluorescence; inhibition, % at 10.4 µM;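 active means mean normalized replicate activity at least 40 and at least half of replicates scoring 40 or more; inconclusive means only one of the two criteria met; inactive means mean below 40 and under half of replicates reaching 40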;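 further: 0% = median of neutral control wells and 100% = median of positive control wells; inhibitors cause a drop in the FAM fluorescence signal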
dFosB act – activators of mouse delta FosB homodimer | P13346 | activation, % at 25 µM | purified delta FosB, TAMRA-CDK5 oligo fluorescence polarization; percent of positive-control signal above neutral wells | actives 0.99% (n = 340,000);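 active means mean activation above about 17%, with every replicate also reaching it, limit read from the data, passing the limit was not always enough; inconclusive means only one of the two conditions met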
Numbers without * were called inactive; ? = inconclusive; / = no result shown; ! = not active in a repeat.

SMILES | INS-1E GSIS act | RAD52 inh | DENV2 CPE | AF4-AF9 inh | RAD54 branch | dFosB act
COc1ccc(/C=C/C(=O)Nc2sc3c(c2C(=O)NCc2cccnc2)CCCC3)cc1 | -33 | -28 | / | / | 4 | 4
COC(=O)[C@]12C[C@H](CC(=O)NCCc3ccccc3OC)C(=O)N(CCC3=CCCCC3)C1=C[C@H](C(C)(C)C)O[C@@H]2C | 41* | -8 | -12 | -8 | / | /
O=C1c2ccccc2C(=O)c2c1cccc2N1CCCC1 | / | 8 | 8 | 40* | 7 | -1
C[C@H](O)C#Cc1cnc2c(c1)C(=O)N([C@@H](C)CO)C[C@H](C)[C@@H](CN(C)Cc1ccccn1)O2 | 5 | -8 | 0 | -1 | 7 | /
COCC(=O)Nc1ccc2c(c1)C(=O)N(C)[C@H]1CC[C@H](CC(=O)NCCc3ccccc3)O[C@H]1CO2 | 19 | 4 | -3 | -1 | -10 | /
C[C@H](CO)N1C[C@H](C)[C@H](CN(C)C(=O)Nc2ccc3c(c2)OCO3)OCCCC[C@H](C)Oc2ccc(NC(=O)Nc3cccc4ccccc34)cc2C1=O | 13 | 9 | -1 | -2 | 2 | /
CO[C@@H]1CN(C)C(=O)c2ccc(NS(=O)(=O)c3ccccc3)cc2OC[C@H](C)N(C)C[C@H]1C | 0 | -2 | 25* | -2 | 9 | /
COc1ccc(N/N=C(/C(N)=O)C2=NC(C)(C)Cc3ccccc32)cc1 | -7 | 11 | 0 | 37* | / | -6
C[C@@H]1CN([C@H](C)CO)S(=O)(=O)c2ccc(C#CC3CC3)cc2O[C@@H]1CN(C)Cc1cncnc1 | -2 | / | / | / | / | /
C[C@H](CO)N1C[C@H](C)[C@H](CN(C)Cc2ccc(-c3ccccc3)cc2)Oc2ccc(NC(=O)NC3CCCCC3)cc2CC1=O | -6 | 7 | 22* | 0 | 4 | /
C[C@H]1CN([C@@H](C)CO)C(=O)CCCn2cc(nn2)CO[C@@H]1CN(C)C(=O)c1ccc(N2CCN(C)CC2)cc1 | 11 | 0 | 64*! | -2 | 2 | /
C[C@H](O)C#Cc1ccc2c(c1)O[C@H](CN(C)Cc1ccc(-c3ccccc3)cc1)[C@@H](C)CN([C@@H](C)CO)S2(=O)=O | -5 | 6 | 14 | 1 | -33 | /
C[C@H]1CCCCO[C@@H](CN(C)S(=O)(=O)c2cccs2)[C@@H](C)CN([C@@H](C)CO)C(=O)c2cc(NS(=O)(=O)c3cn(C)cn3)ccc2O1 | 6 | 109* | 9 | -1 | -1 | /
C[C@@H]1CCCCO[C@H](CN(C)S(=O)(=O)c2ccc(Cl)cc2)[C@H](C)CN([C@H](C)CO)C(=O)c2cc(N(C)C)ccc2O1 | -15 | 20 | 89* | 7 | -5 | /
COc1ccc(S(=O)(=O)Nc2ccc3c(c2)C(=O)N([C@H](C)CO)C[C@H](C)[C@H](CN(C)S(=O)(=O)c2ccc(Cl)cc2)OCCCC[C@@H](C)O3)cc1 | 1 | -4 | -16 | -3 | 7 | /
C[C@@H]1CCCCO[C@@H](CN(C)Cc2ccccc2)[C@H](C)CN([C@@H](C)CO)C(=O)c2cc(NS(=O)(=O)c3cccs3)ccc2O1 | -12 | 5 | 2 | 1 | 19 | /
COc1cccc(N2CC(C(=O)Nc3nnc(SCCC4OCCO4)s3)CC2=O)c1 (stereo unspecified) | -3 | -19 | 93* | -2 | 2 | -10
COc1ccc(NC(=O)N(C)C[C@H]2OCCCC[C@@H](C)Oc3ccc(NC(=O)CCC(F)(F)F)cc3C(=O)N([C@@H](C)CO)C[C@H]2C)cc1 | -1 | 9 | 21* | -1 | 2 | /
O=C(Cc1ccccc1)N1C[C@H]2[C@@H](c3ccccc31)[C@@H](CO)N2C(=O)C1CC1 | 1 | 4 | 25* | -1 | -5 | /
O=C(CSCc1ccc([N+](=O)[O-])cc1)Nc1ccc(S(=O)(=O)N2CCCCCC2)cc1 | -13 | -10 | 80* | -1 | 5 | -7
C[C@H]1CN([C@@H](C)CO)C(=O)c2cc(NC(=O)c3ccncc3)ccc2O[C@H]1CN(C)Cc1ccc(C(=O)O)cc1 | -3 | 8 | 42*! | 0 | 0 | -4
COCC(=O)Nc1ccc2c(c1)C(=O)N(C)C[C@H](OC)[C@H](C)CN(Cc1cc(F)ccc1F)[C@@H](C)CO2 | -9 | -11 | -6 | 7 | -5 | /
C[C@@H]1CCCCO[C@@H](CN(C)CC2CC2)[C@@H](C)CN([C@H](C)CO)C(=O)c2cc(NS(=O)(=O)c3ccc(Cl)cc3)ccc2O1 | -3 | 21 | 48* | 5 | 6 | /
Fc1cccc(-c2ccc(C3[C@@H]4CN(Cc5cncnc5)C[C@H]3N4)cc2)c1 (stereo partly specified) | 4 | / | 28*! | / | / | /
C[C@@H]1CCCCO[C@@H](CN(C)S(=O)(=O)c2cccs2)[C@@H](C)CN([C@@H](C)CO)C(=O)c2cc(NS(=O)(=O)c3cn(C)cn3)ccc2O1 | 18 | 111* | -9 | -3 | 2 | /
SMILES | INS-1E GSIS act | RAD52 inh | DENV2 CPE | AF4-AF9 inh | RAD54 branch | dFosB act
C[C@H](CO)N1C[C@H](C)[C@@H](CN(C)C(=O)NC2CCCCC2)Oc2c(NC(=O)C3CC3)cccc2C1=O | 17 | 10 | -1 | -4 | 10 | -4
C[C@H]1CN([C@@H](C)CO)C(=O)c2cc(NC(=O)NC3CCCCC3)ccc2O[C@H]1CN(C)Cc1ccccc1 | -6 | 0 | -4 | 33* | -6 | /
C[C@@H]1CN([C@@H](C)CO)S(=O)(=O)c2ccc(-c3ccc(C#N)cc3)cc2O[C@@H]1CN(C)C(=O)CN(C)C | 0 | 8 | 11 | 0 | 4 | /
COc1ccc(-c2nnc(-c3cccs3)o2)cc1OC | 73* | / | / | / | -7 | -33
O=C(COc1ccccc1)N(Cc1cccc(F)c1)C1CCS(=O)(=O)C1 (stereo unspecified) | 51* | -4 | 5 | -6 | 0 | 4
C[C@H]1CCCCO[C@@H](CN(C)C(=O)Nc2ccc3c(c2)OCO3)[C@@H](C)CN([C@@H](C)CO)C(=O)c2cc(NC(=O)NC3CCCCC3)ccc2O1 | -1 | / | 48* | / | 11 | /
O=C(C[C@H]1CC[C@H](NS(=O)(=O)c2cccc(F)c2)[C@H](CO)O1)NCc1ccc2c(c1)OCO2 | 4 | 9 | 2 | 0 | 4 | /
Cc1ccc(S(=O)(=O)Nc2ccc3c(c2)C(=O)N([C@@H](C)CO)C[C@@H](C)[C@H](CN(C)S(C)(=O)=O)O3)cc1 | 2 | -16 | -12 | -9 | 5 | /
CC(C)C(=O)Nc1ccc2c(c1)C(=O)N(C)[C@H]1CC[C@H](CC(=O)Nc3cccc(F)c3)O[C@@H]1CO2 | -2 | -9 | -7 | / | 2 | /
CC(C)C[C@@H](CNCC(=O)[C@H](CC(C)C)NC(=O)c1[nH]cnc1C(=O)N[C@@H](C)CN)NC(=O)c1nc[nH]c1C(=O)N[C@@H](CC(=O)O)C(=O)O | 9 | 3 | 87* | 1 | -8 | -2
C[C@@H]1CCCCO[C@@H](CN(C)C(=O)NC2CCCCC2)[C@@H](C)CN([C@@H](C)CO)C(=O)c2cc(NS(=O)(=O)c3ccc(F)cc3)ccc2O1 | -28 | 26 | 5 | -3 | -4 | /
O=C(C[C@@H]1CC[C@H]2[C@@H](COC[C@H](O)CN2S(=O)(=O)c2ccccc2)O1)NCc1ccc(-c2ccccc2)cc1 | -3 | 80* | 18 | 14 | -7 | /
O=C(Nc1ccc2c(c1)[C@H]1C[C@@H](CC(=O)N3CCCCC3)O[C@H](CO)[C@H]1O2)NC1CCCC1 | -3 | -5 | 56* | 1 | -2 | /
CN(C)c1ccc(CN(CC2CCCO2)C(=O)c2cc3ccccc3o2)cc1 (stereo unspecified) | -24 | -7 | 12 | 26* | -4 | -4
CC(=O)N(C)C[C@H]1Oc2cc(C3=CCCC3)ccc2S(=O)(=O)N([C@@H](C)CO)C[C@H]1C | 17 | 0 | -4 | 0 | -12 | /
CCn1nc(C(=O)Nc2ccc3nc(C)sc3c2)c2ccccc2c1=O | 53* | / | / | / | -13 | 2
CN(C)CCN(C(=O)c1ccc2ccccc2c1)c1nc2ccc(Br)cc2s1 | 11 | 2 | -3 | -5 | 1 | 15
Cc1cc(C)c(OCCCNC2CCCC2)c(Br)c1 | -3 | 3 | 28* | 2 | 3 | -7

Screening data: PubChem, Broad Institute
